Screens from PubChem.
Most compounds without a hit are left out; they make up all but 21% or so of the library.
FBPA Giardia inh: blocks Giardia fructose-bisphosphate aldolase activity; A8B2U2; purified Giardia FBPA; Potency, µM (series often up to 59.6 µM), inactives show at the top dose activity, negative = inhibition, usual class: inhibitors; 0.71% of 290,000 active; AID 2451; further: potency means the concentration at half of the fitted maximal effect; on the % scale 0 is the no-effect control and ±100 the full control effect; nearly all actives have a fitted effect of over 55% in size
Target sequence (A8B2U2 whole entry, looked up): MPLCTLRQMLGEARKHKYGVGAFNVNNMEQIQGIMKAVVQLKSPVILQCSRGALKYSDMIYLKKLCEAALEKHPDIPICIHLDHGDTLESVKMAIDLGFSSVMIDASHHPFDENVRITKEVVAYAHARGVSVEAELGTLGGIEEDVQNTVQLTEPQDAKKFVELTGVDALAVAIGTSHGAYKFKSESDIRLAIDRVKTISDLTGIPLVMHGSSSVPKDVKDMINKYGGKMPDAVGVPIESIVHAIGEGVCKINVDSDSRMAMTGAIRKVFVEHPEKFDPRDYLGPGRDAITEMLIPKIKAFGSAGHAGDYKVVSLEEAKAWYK
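40 nM FBPA preincubated 10 min at RT with compound (up to 57.5 uM final), then substrate plus GAPDH/TPI/NAD/arsenate coupling and diaphorase/resazurin added. Fluorescence read after 20 min at RT, 525/598 nm.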
Shiga inhibitor: Shiga toxin inhibition | Vero cells, Shiga toxin protein synthesis inhibition reporter | inhibition, % at 38.7 µM | 9.2% of 290,000 active | AID 2315; in the data active means inhibition mostly above about 28%, no sharp cut-off; inactive means mostly below about 43%; further: 0% is about no effect
Cycloheximide cs: affects cycloheximide protein synthesis inhibition readout, counter-screen; AID 2314; cell reporter, cycloheximide protein synthesis inhibition counterscreen; max response, %; 12% of 300,000 active; in the data active means max response mostly above about 13%, no sharp cut-off; inactive means mostly below about 14%; further: read at 38.3 µM for the half of the compounds with a filed dose; 0% is about no effect
NS1 function inh: blocks influenza NS1 protein function; Potency, µM (series often up to 46.1 µM), for inactives: at the highest dose activity, positive = more growth; 0.4% of 270,000 active; AID 2326; calls by dose curve; further: potency means the concentration at half of the fitted maximal effect; actives are rising curves; nearly all actives have a fitted effect of over 50% in size
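A cell-based growth assay was used: compounds that relieve NS1-induced slow growth of budding yeast raise OD600. Assay medium was yeast nitrogen base with ammonium sulphate and -URA supplement, pH 6.0, with 2% galactose.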
Pf growth 48h: inhibits P. falciparum growth in the first generation, 48 h | P. falciparum luciferase growth in erythrocytes, 48 h | Potency, µM (doses to about 28.7 µM), for the others: at the highest dose activity change, negative = inhibition, actives largely listed as inhibitors | 5.9% of 310,000 active | AID 504832; further: potency means the concentration at half of the fitted maximal effect; on the % scale 0 is the no-effect control and ±100 the full control effect
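Luciferase-expressing parasites in RBCs, 2% Hct / 0.1% parasitemia final; RPMI 1640 + 0.5% Albumax; 37 C, 5% CO2, one generation; luminescence read-out, lower signal = inhibition.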
Pf growth 96h: inhibits malaria parasite growth, 96 h; 6.9% of 320,000 active; Potency, µM (series often up to 28.7 µM), for inactives: top-dose activity change, negative = inhibition, actives largely listed as inhibitors; P. falciparum luciferase reporter growth, 96 h; further: potency means the concentration at half of the fitted maximal effect; on the % scale 0 is the no-effect control and ±100 the full control effect
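Erythrocytes infected with luciferase-expressing P. falciparum were dispensed at 2% hematocrit and 0.05% parasitemia (final), then incubated with compounds 96 hours at 37 C in 5% CO2. Luminescence after detection reagent addition reported growth.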
* = called active by the depositor; i = inactive; ? = inconclusive; / = not tested or not shown; ! = repeats disagree; [ ] = another dose, or the depositor's remark. Unless noted, the call rests on the fitted dose curve; in most records, active means well fitted curve in the direction sought with a large enough effect; inconclusive means small, poorly fitted or top-dose-only effect, or another doubt; inactive means no such curve, though single readings can be large; an effect the other way counts as inactive or inconclusive.

SMILES	FBPA Giardia inh	Shiga inhibitor	Cycloheximide cs	NS1 function inh	Pf growth 48h	Pf growth 96h
CCCCc1nc2c(c3c1C[C@H](C)OC3)CN(S(=O)(=O)c1ccc(Cl)c3nonc13)CC2	4.2%[12.9 µM]	/	/	/	/	/
CN(C(=O)c1ccc2c(c1)C(=O)N(CCC1=CCCCC1)C2=O)C1CCCCC1	-6.0%	42.5	12.2	6.4%	/	10.4µM*
CSc1ncc(CN2CCc3c([nH]c4ccccc34)C2c2cccc(C)n2)cn1 (stereo not given)	-13.8%	17.6	-3.5	5.9%	?	?
O=C(CCCC(=O)n1cnc2ccccc21)n1cnc2ccccc21	-19.5%	-0.8	1.9	13.1%	2.4%	3.0%
CSCCC(NC(=O)c1ccco1)C(=O)N(C)CC(=O)Nc1c(Cl)cccc1Cl (stereo not given)	/	/	/	/	8.2%	6.7%
OCC1(CCOc2ccccc2)CCN(Cc2ccccc2OC(F)F)CC1	3.4%	-10.7	-2.2	-9.4%	-7.2%	?
Cc1c(/C=N/NC(=O)c2cccnc2)c2ccccc2n1Cc1ccccc1	-10.9%	17.5	18.1	/	?	-25.1%
O=C(CN(Cc1ccc(F)cc1)C(=O)CNS(=O)(=O)c1ccccc1)NCc1ccco1	11.7%	-6.6	-3.0	-3.5%	2.1%	-2.9%
Nc1ccc(C(=O)c2cccs2)cc1[N+](=O)[O-]	4.9%	70.6*	27.7*	-4.6%	52.1%	35.1%
CC/C(=N\NC(=O)c1ccc(N(C)C)cc1)c1ccccc1	5.4%	32.8*	12.7	8.5%	12.1%	57.4%
Cc1ccc(NC(=O)CNC(=O)c2ccco2)nc1	/	6.9	13.3	-6.2%	16.4%	?
CCC(C)N(C(=O)COc1ccccc1C(=O)NCc1ccccc1)C1CCS(=O)(=O)C1 (stereo not given)	/	-12.5	-4.2	-2.2%	?	9.28µM*
COc1cc(OC)c2ccc(=O)oc2c1C(CCN1CCCC(C)C1)c1ccc2c(c1)OCO2 (stereo not given)	4.3%	124.5*!	43.6*!	1.1%	9.28µM*	10.4µM*
O=C(Nc1ccncc1)c1cccc(F)c1	1.7%	1.0	-1.3	-0.3%	?	/
O=C(Cc1ccccc1)N/N=C/c1ccc(-c2ccc([N+](=O)[O-])cc2)o1	-0.8%	-0.4	0.6	-12.1%	15.6%	27.4%
O=C(N=Nc1c(O)[nH]c2ccc(F)cc12)C1COc2ccccc2O1 (stereo not given)	1.1%	7.2	-2.5	2.2%	-0.1%	104.5%
N/C(=N\OS(=O)(=O)c1ccc(Cl)cc1)c1ccccn1	-5.6%	55.6*	16.9*	/	37.3%	-10.8%
CN(CCOc1ccccc1)C(=O)CCc1c[nH]c2ccccc12	-0.3%	4.4	12.6	-6.8%	9.0%	0.7%
Cc1ccc(Cn2nc(C)c(C(=O)NCC(c3ccc(F)cc3)N3CCOCC3)c2Cl)cc1 (stereo not given)	/	/	/	/	10.4µM*	?
CC(=O)c1ccc(OCC(O)CN2C(C)CCCC2C)cc1 (stereo not given)	-4.3%	-2.7	-5.7	-1.5%	/	8.28µM*
Cc1ccc(-c2noc(C3CCCN(C(=O)c4cccc(F)c4)C3)n2)cc1 (stereo not given)	-4.1%	19.3	21.9*	-8.8%	-3.2%	41.8%
CCOc1ccc(OCc2ccc(C(=O)N3CCCC3)o2)cc1	-0.4%	54.1*	23.9*	-54.7%	-6.9%	63.3%
N/C(Cc1cccc2ccccc12)=N\OC(=O)COc1ccccc1	0.4%	33.3	4.2	-1.9%	6.2%	166.0%
COc1ccc(OC)c(CCNC(=O)c2ccc3c(c2)N(Cc2ccccc2)CCS3)c1	/	10.8	5.5	30.7%	?	13.1µM*
Oc1ccccc1C1CC(c2cccs2)=NC(c2ccc(Cl)cc2)N1 (stereo not given)	-12.1%	49.6*	37.3*	-49.5%	?	-0.3%
SMILES	FBPA Giardia inh	Shiga inhibitor	Cycloheximide cs	NS1 function inh	Pf growth 48h	Pf growth 96h
O=C(CN1CCN(S(=O)(=O)c2cccs2)CC1)N1CCCCC1	/	/	/	/	8.7%	6.1%
COc1ccc(C(=O)OCC(=O)NCC2CCCCC2)c(OC)c1	/	/	/	/	-0.9%	15.9%
O=C(c1ccc(-c2cccc(C(F)(F)F)c2)o1)N1CCOCC1	0.1%	73.9*	37.4*	-61.1%	30.7%	5.6%
COCC(C)(C)COS(N)(=O)=O	-1.6%	-6.2	-2.4	5.7%	20.9%	7.4%
CCN(CC)C(=O)c1nc[nH]c1C(=O)N1CCc2ccccc2C1	/	/	/	/	4.3%	28.0%
CCOc1cc(C2NC(=O)N(C)C(C)=C2C(=O)OC)cc(Br)c1O (stereo not given)	-4.3%	-6.5	-2.5	-8.3%	13.1µM*	4.8%
Nc1cc(C(=O)OCC(=O)N2CCN(C(=O)COC(=O)c3ccc(Cl)c(N)c3)CC2)ccc1Cl	/	/	/	/	?	9.7%
COc1ccccc1-c1c(NC(=O)c2ccco2)n(C)c2ccccc2c1=O	-2.4%	36.4*	18.2*	5.8%	-2.0%	-1.5%
CCc1ccc(NC(=S)Nc2ccc3cn[nH]c3c2)cc1	-18.5%	49.9*	14.0	-3.0%	30.7%	5.3%
O=C(NCC1COCCO1)c1cc(COc2ccc(F)cc2F)on1 (stereo not given)	/	19.8	9.6	9.1%	16.3%	-7.3%
COc1ccc(OC)c(Nc2nc(-c3c(C)nc4ncccn34)cs2)c1	-15.0%	0.6	2.2	-3.1%	3.6%[0.00184 µM]	40.5%
CN1CCN(CCC(=O)Nc2cccc(Br)c2)CC1	-13.6%	3.9	-0.5	-59.6%	66.1%	43.7%
Cc1occc1-c1nnc(SCc2nnc(-c3ccc(Cl)cc3)o2)n1C	12.5%	65.0*	30.5*	-13.6%	21.9%	-27.4%
CC1=NNC(=S)NCCCN2CCN(CCCNC(=S)NN=C(C)C=NNC(=S)NCCCN3CCN(CCCNC(=S)NN=C1)CC3)CC2	/	/	/	0.0%	/	/
Cc1ccc2c(c1)c(C)c(C)n2CC(O)Cn1nnc2ccccc21 (stereo not given)	-4.1%	51.7	30.3*	-52.7%	30.6%	?
Cc1cc(N2CCN(c3ccccc3Cl)CC2)n2cc(-c3ccccc3)nc2n1	-0.6%	-1.9	6.9	7.5%	?	?
Cc1noc(C)c1CSc1nnc(-c2cc(Cl)ccc2Cl)n1N	2.4%	14.9	-3.7	3.0%	20.9%	39.9%
CN(C)c1ccc(CN(C(=O)c2ccco2)C2CCS(=O)(=O)C2)cc1 (stereo not given)	-18.1%	7.7	-2.5	2.7%	55.6%	5.22µM*
Cc1nc(NC(=O)CSc2nccn2C)sc1C(=O)N(C)C	/	42.7*	21.1*	3.3%	59.3%	0.0%
COc1ccccc1CNC(=O)c1cccc(-c2ccc(C)c3ccccc23)n1	3.9%[89.2 µM]	-12.9	10.7	-0.5%	?	14.7µM*
CC(=O)Nc1ccc(N(C(=O)CNC(=O)c2ccco2)C(C(=O)NC2CCCC2)c2ccco2)cc1 (stereo not given)	-9.9%	20.9	-2.0	-2.8%	12.0%	8.9%
COc1cccc(NC(=O)CN2CCN(CC(=O)Nc3ccc(F)cc3)CC2)c1	-4.6%	-7.1	-4.4	-1.9%	-7.6%	-8.7%
N#Cc1c(SCc2c(Cl)cccc2Cl)nc(N)[nH]c1=S	/	/	/	/	3.2%	18.1%
COC(=O)[C@@]1(Cc2ccc(F)cc2)[C@H]2c3cc(C(=O)N(C)C)[nH]c3C[C@H]2CN1C(=O)c1ccccc1	-11.2%	-8.2	-0.6	1.3%	13.1µM*	13.1µM*
O=C(COc1ccccc1)Nc1cccc(-c2ccc(N3CCOCC3)nn2)c1	/	/	/	/	-15.1%	-9.7%
